# Laboratory results reported in PubChem BioAssay (Tox21).
# Inconclusive results are not listed. Calls of active or inactive are those of the source. Calls follow the shape of the dose curve; as a rule, active = well fitted inhibition curve with a large enough effect in the repeat runs; inconclusive = weak or mixed curves; inactive = no such curve, though single readings can be large or run the other way.
# Biological target: Cytochrome P450 3A4 (Homo sapiens) (UniProt P08684)
# Assay: Cytochrome P450 Family 3 Subfamily A Member 4 (CYP3A4) small molecule antagonists: luciferase reporter qHTS assay (AID 1671201); also: nearly all actives have a fitted effect of over 50% in size
# Conditions: P450-Glo CYP3A4 enzyme, luciferin luminescence, 1 h; series mostly up to 115 µM; activity change, negative = inhibition: at the top concentration
# From the text: National Center for Advancing Translational Sciences [NCATS]
# U.S. Environmental Protection Agency [EPA]
# National Institutes of Environmental Health Sciences [NIEHS]
# National Toxicology Program [NTP]
# U.S. Food and Drug Administration [FDA]
# Cytochrome P450 (CYP) enzymes are membrane-bound hemeproteins that play a key role in metabolism of drugs and xenobiotics. Evaluation of the effect of chemicals on CYP isozymes is useful to minimize the adverse drug reactions and toxicities in drug development process. Tox21 chemicals were tested for their effect on CYP enzyme activities by using P450-Glo (TM) screening systems (Promega Corporation, Madison, WI). These systems provide a luminescent method containing proluciferin substrates and are converted to luciferin products by CYP isozymes. The luciferin products formed are detected with a luciferin detection reagent, and the amount of light produced is proportional to CYP activity. P450-Glo (TM) CYP3A4 screening system (Catalog. No. V9910) was used to detect the compounds that interfere in CYP3A4 activity. The positive control compound used for CYP3A4 assay is ketoconazole (Sigma-Aldrich, St. Louis, MO).
# Tox21 Assay Protocol Summary:
# Two ul of enzyme-substrate mix was dispensed into medium binding white/solid 1536-well plates (Greiner Bio-One North America Inc., Monroe, NC) using a BioRaptr Flying Reagent Dispenser (FRD, Beckman Coulter, Brea, CA). Compounds dissolved in DMSO and positive control (ketoconazole) were transferred to the assay plates at 23 nl using a Pintool station (Wako, San Diego, CA). The assay plates were incubated at room temperature for 10 min. Then 2 ul of NADPH regeneration solution was added to each well of the assay plates using an FRD and incubated at room temperature for 1 h. The reaction was stopped by adding 4 ul of detection reagent using an FRD and after 20 min incubation at room temperature the luminescence signal was measured using a ViewLux plate reader (Perkin Elmer, Shelton, CT). Data were expressed as relative luminescence units.
# % is scaled to controls: 0 for no effect and ±100 for the full control effect; potency is read from the fitted curve at half-maximal effect.
# Cytochrome P450 3A4 (Homo sapiens), sequence (P08684 whole entry, looked up): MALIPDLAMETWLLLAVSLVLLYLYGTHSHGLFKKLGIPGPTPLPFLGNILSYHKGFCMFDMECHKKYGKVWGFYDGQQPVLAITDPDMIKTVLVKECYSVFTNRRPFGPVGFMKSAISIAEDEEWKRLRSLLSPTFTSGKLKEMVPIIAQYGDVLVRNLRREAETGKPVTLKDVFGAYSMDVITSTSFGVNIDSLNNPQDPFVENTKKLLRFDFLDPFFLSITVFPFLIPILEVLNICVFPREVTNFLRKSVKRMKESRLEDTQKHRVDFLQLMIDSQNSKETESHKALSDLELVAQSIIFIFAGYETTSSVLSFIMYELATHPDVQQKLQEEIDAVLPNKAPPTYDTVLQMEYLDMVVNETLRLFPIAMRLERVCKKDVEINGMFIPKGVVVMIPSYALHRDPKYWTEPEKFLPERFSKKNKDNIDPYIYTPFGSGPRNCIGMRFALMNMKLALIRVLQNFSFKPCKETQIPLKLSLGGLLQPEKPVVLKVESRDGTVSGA
Structure (SMILES),"activity change, negative = inhibition",Potency
CC(=O)OCCC1CCCCC1,0.274% (inactive),–
O=C(NC(Cc1cc(=O)[nH]c2ccccc12)C(=O)O)c1ccc(Cl)cc1 (stereo not given),-6.56% [at 52.9 µM] (inactive),–
COc1ccc(C(=O)NCc2ccc(OCCN(C)C)cc2)cc1OC,0.697% [at 52.9 µM] (inactive),–
CCOCCC(=O)OCC,5% (inactive),–
CCCCCCCC/C=C\CCCCCCCC(=O)OCCO,–,13.3 µM (active)
CCCCCCCCCCCCCCCCCC(=O)OCC(CC)CCCC (stereo not given),4.11% (inactive),–
Cc1cccc2sc(N)nc12,-3.48% (inactive),–
COC(CC(C)CCCC(C)(C)O)OC (stereo not given),-5.06% (inactive),–
O=C(O)c1cccc(C[C@@H]2COc3ccc(OCc4nc5cc(F)ccc5s4)cc3[C@@H]2O)c1,-14.1% (inactive),–
Oc1ccc2c(c1)Cc1ccccc1-2,-7.62% (inactive),–
C=CC(=O)O,20.4% [at 52.9 µM] (inactive),–
CCCCC(CC)COS(=O)(=O)O (stereo not given),32.6% (inactive),–
Nc1c(Cl)cc(Cl)cc1[N+](=O)[O-],-2% (inactive),–
CC(C)(C)NCC(O)COc1cccc2c1C[C@H](O)[C@H](O)C2 (stereo not given in full),4.47% [at 52.9 µM] (inactive),–
Cc1ccccc1S(N)(=O)=O,1.34% (inactive),–
O=CNNC=O,-3.4% (inactive),–
CC1C(C)(C)C2=C(C(=O)CCC2)C1(C)C (stereo not given),-8.33% (inactive),–
CC(C)C(=O)OCCOc1ccccc1,53.7% (inactive),–
CC(C)(C)CCCCCCOC(=O)c1ccccc1C(=O)OCCCCCCC(C)(C)C,-11.3% (inactive),–
CCCCCc1ccco1,–,23.2 µM (active)

Structure (SMILES),"activity change, negative = inhibition",Potency
CCCCCCCCCCCCCOS(=O)(=O)O,47.5% (inactive),–
CCc1ccc(C)cc1,8.81% (inactive),–
CCCCCCCC/C=C/C(=O)O,0.255% [at 52.9 µM] (inactive),–
CC(=O)C(C)=O,2.47% (inactive),–
CC1CCCO1 (stereo not given),10% (inactive),–
CCN(CC)C(=O)N1CCN(C)CC1,9.19% [at 52.9 µM] (inactive),–
Cc1c(C2(c3cc(Br)c(O)c(Br)c3C)OS(=O)(=O)c3ccccc32)cc(Br)c(O)c1Br,–,27.4 µM (active)
O=C(O)CCS,5.26% (inactive),–
ClC1=C(Cl)C1(Cl)Cl,0.413% (inactive),–
O=C(NS(=O)(=O)/C=C/c1ccccc1)c1ccc(F)cc1Cl,23.1% (inactive),–
C1CCCCC1,3.34% (inactive),–
c1ccc(CNc2ncnc3c2ncn3C2CCCCO2)cc1 (stereo not given),1.84% (inactive),–
CC(C)N=C=NC(C)C,4.1% (inactive),–
O=C(O)CNC(=O)c1ccccc1I,11.6% [at 52.9 µM] (inactive),–
CC(C)COC(=O)c1ccc(O)cc1,5.54% (inactive),–
CC1=CC[C@@H]2C[C@H]1C2(C)C,–,3.98 µM (active)
CNS(=O)(=O)c1cc(C(=O)N2CCC(CCN3C4CCC3CC(n3c(C)nc5ccccc53)C4)(c3cccc(F)c3)CC2)c(Cl)cc1F (stereo not given),4.26% (inactive),–
CCCOC(=O)c1c(Cl)c(Cl)c(Cl)c(Cl)c1C(=O)OCCC,2.84% (inactive),–
CC[C@@H](CO)NCCN[C@@H](CC)CO,2.78% [at 52.9 µM] (inactive),–
O=c1[nH][nH]c(=O)c2cc([N+](=O)[O-])ccc12,-6.18% (inactive),–
